# Results filed as inconclusive are left out. The source made the active and inactive calls. How the source made its calls: active means hit-call score of the fitted dose curve at least 0.9, where 1 is the maximum; inconclusive means response in the unintended direction; inactive means score below 0.9.
# How the values were obtained:
# [1] = target: human Mitogen-Activated Protein Kinase 1 (MAPK 1), MAPK1 (gene 5594) (UniProt P28482); test: NVS_ENZ_hMAPK1: NovaScreen (NVS) Enzymatic Assay for human Mitogen-Activated Protein Kinase 1 (MAPK 1) (AID 2283175)
# Summary of the method: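 Cell-free recombinant human MAPK1 enzymatic assay, fluorescence/electrophoretic mobility shift read at 1 h; loss of signal vs DMSO. Primary screen in duplicate at 25 uM; actives (e.g. ≥30% inhibition) run as concentration-response up to 50 uM.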
# [2] = target: human Matrix Metalloproteinase-2 (MMP2), MMP2 (gene 4313) (UniProt P08253); test: NVS_ENZ_hMMP2: NovaScreen (NVS) Enzymatic Assay for human Matrix Metalloproteinase-2 (MMP2) (AID 2283184)
# Summary of the method: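 Compounds first screened in duplicate at a single 25 uM, with actives followed up in concentration series. Recombinant human MMP2 cleaves a fluorogenic substrate; fluorescence taken at 1 h, inhibition fitted relative to DMSO.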
# [3] = target: Protein deacetylase HDAC6 (Homo sapiens) (UniProt Q9UBN7); test: NVS_ENZ_hHDAC6: NovaScreen (NVS) Enzymatic Assay for human Histone Deacetylase 6 (HDAC6) (AID 2283164)
# Summary of the method: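 Concentration-response runs up to 50 uM followed a duplicate 25 uM single-point screen. Deacetylase activity of recombinant human HDAC6 read by fluorescence after 1 h, with mobility-shift separation of substrate and product; DMSO as baseline.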
# [4] = target: Mitogen-activated protein kinase 3 (Homo sapiens) (UniProt P27361); test: NVS_ENZ_hMAPK3: NovaScreen (NVS) Enzymatic Assay for human Mitogen-Activated Protein Kinase 3 (MAPK 3) (AID 2283177)
# Summary of the method: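 Chemicals were first tested in duplicate at 25 uM, with hits re-run as concentration series (max 50 uM). Recombinant enzyme activity, measured 1 h post-dose in a cell-free format, was read by fluorescence/mobility shift relative to DMSO.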
# [5] = target: human Matrix Metalloproteinase-9 (MMP9), MMP9 (gene 4318) (UniProt P14780); test: NVS_ENZ_hMMP9: NovaScreen (NVS) Enzymatic Assay for human Matrix Metalloproteinase-9 (MMP9) (AID 2283190);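 further: cell-free recombinant MMP9 protease activity read by fluorescent substrate signal; active means inhibition seen as loss of fluorescence signal versus DMSO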
# Summary of the method: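 Inhibition was scored as loss of fluorescence signal against DMSO controls. The recombinant protease was exposed to chemicals for 1 hour before reading; initial testing used 25 uM in duplicate.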
# [6] = target: human Phosphodiesterase 5 (PDE5), PDE5A (gene 8654) (UniProt O76074); test: NVS_ENZ_hPDE5: NovaScreen (NVS) Enzymatic Assay for human Phosphodiesterase 5 (PDE5) (AID 2283194)
# Summary of the method: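 Screening began in duplicate at 25 uM, with actives taken into concentration-response. Enzyme activity of recombinant PDE5 toward its substrate was measured at 1 h by fluorescence mobility-shift detection, relative to DMSO controls.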
# [7] = target: human Matrix Metalloproteinase-7 (MMP7), MMP7 (gene 4316) (UniProt P09237); test: NVS_ENZ_hMMP7: NovaScreen (NVS) Enzymatic Assay for human Matrix Metalloproteinase-7 (MMP7) (AID 2283183)
# Summary of the method: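 Compounds first tested at 25 uM in duplicate, then at up to 50 uM in concentration series if active. Protease activity measured by fluorescence intensity 1 h after dosing, with fitting relative to DMSO.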
# [8] = target: human Matrix Metalloproteinase-3 (MMP3), MMP3 (gene 4314) (UniProt P08254); test: NVS_ENZ_hMMP3: NovaScreen (NVS) Enzymatic Assay for human Matrix Metalloproteinase-3 (MMP3) (AID 2283185)
# Summary of the method: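 Fluorescent substrate turnover by recombinant MMP3 read after 1 h, signal loss scored against DMSO. Compounds first run in duplicate at 25 uM single dose, then actives confirmed by concentration series.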
# [9] = target: Collagenase 3 (Homo sapiens) (UniProt P45452); test: NVS_ENZ_hMMP13: NovaScreen (NVS) Enzymatic Assay for human Matrix Metalloproteinase-13 (MMP13) (AID 2283182)
# Summary of the method: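 Recombinant MMP13 cleaving fluorescent substrate, cell-free, measured 1 h after dosing. Primary duplicate screen at 25 uM; actives tested in concentration-response up to 50 uM; loss of signal relative to DMSO.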
# [10] = target: Serine/threonine-protein phosphatase PP1-alpha catalytic subunit (Homo sapiens) (UniProt P62136); test: NVS_ENZ_hPPP1CA: NovaScreen (NVS) Enzymatic Assay for human Protein Phosphatase 1 Aatalytic subunit Alpha (PPP1CA) (AID 2283200)
# Summary of the method: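 Chemicals were first screened in duplicate at 25 uM, and those passing threshold (e.g. 30% inhibition) were run as concentration series to 50 uM. Cell-free recombinant protein, 1.33 h read, fluorescent substrate/product mobility-shift detection, normalised to DMSO.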
# [11] = target: human c-Jun N-terminal Kinases (JNK2), MAPK9 (gene 5601) (UniProt P45984); test: NVS_ENZ_hJNK2: NovaScreen (NVS) Enzymatic Assay for human c-Jun N-terminal Kinases (JNK2) (AID 2283171)
# Summary of the method: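 Chemicals first tested in duplicate at 25 uM, then in singleton concentration series up to 50 uM, against extracted JNK2 enzyme. Activity loss read by fluorescence with mobility-shift separation 1 h post-dose; DMSO baseline.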
# [12] = target: human Janus Kinase 2 (Jak2), JAK2 (gene 3717) (UniProt O60674); test: NVS_ENZ_hJak2: NovaScreen (NVS) Enzymatic Assay for human Janus Kinase 2 (Jak2) (AID 2283169)
# Summary of the method: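 Single-point duplicate screen at 25 uM, with hits run in concentration series to a 50 uM top dose. Substrate-product separation by mobility shift with fluorescence detection, 1 h post-dosing; DMSO baseline.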
# [13] = target: human Phosphodiesterase 4A1 (PDE4A1), PDE4A (gene 5141) (UniProt P27815); test: NVS_ENZ_hPDE4A1: NovaScreen (NVS) Enzymatic Assay for human Phosphodiesterase 4A1 (PDE4A1) (AID 2283191)
# Summary of the method: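 Fluorescent substrate turnover by recombinant PDE4A1 read after 1 h by mobility-shift separation. Primary duplicate screen at 25 uM; hits retested in concentration series with a 50 uM maximum, relative to DMSO.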
# [14] = target: Glycogen synthase kinase-3 beta (Homo sapiens) (UniProt P49841); test: NVS_ENZ_hGSK3b: NovaScreen (NVS) Enzymatic Assay for human Glycogen Synthase Kinase-3 beta (GSK3b) (AID 2283165)
# Summary of the method: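 Recombinant enzyme with specific fluorescent substrate, 1 h, product separated by electrophoretic mobility shift. Primary duplicate screen at 25 uM; actives (e.g. 30% inhibition) followed in singleton concentration-response to 50 uM. Signal loss fitted versus DMSO.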
# [15] = target: human MAP Kinase-Activated Protein Kinase 2 (MAPKAPK2), MAPKAPK2 (gene 9261) (UniProt P49137); test: NVS_ENZ_hMAPKAPK2: NovaScreen (NVS) Enzymatic Assay for human MAP Kinase-Activated Protein Kinase 2 (MAPKAPK2) (AID 2283178)
# Summary of the method: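 Chemicals screened in duplicate at 25 uM, then to 50 uM top concentration in concentration-response, against recombinant human MAPKAPK2; substrate conversion read 1 hr post-dosing by fluorescence after electrophoretic mobility-shift separation, loss-of-signal relative to DMSO.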
# [16] = target: human NIMA (Never In Mitosis Gene A)-Related Kinase 2 (NEK2), NEK2 (gene 4751) (UniProt P51955); test: NVS_ENZ_hNEK2: NovaScreen (NVS) Enzymatic Assay for human NIMA (Never In Mitosis Gene A)-Related Kinase 2 (NEK2) (AID 2283188)
# Summary of the method: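 Compounds were first screened in duplicate at 25 uM, with actives followed up in concentration series. Recombinant NEK2 activity, cell-free, was read 1 h after dosing by fluorescence intensity after mobility-shift separation. Signal loss was scored against DMSO.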
# [17] = target: human LYN Proto-Oncogene, Src family Tyrosine Kinase (LynA), LYN (gene 4067) (UniProt P07948); test: NVS_ENZ_hLynA: NovaScreen (NVS) Enzymatic Assay for human LYN Proto-Oncogene, Src family Tyrosine Kinase (LynA) (AID 2283173)
# Summary of the method: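 Recombinant kinase with fluorescent substrate; product separated from substrate by electrophoretic mobility shift and read 1 h after dosing. Duplicate screen at 25 uM, then concentration-response up to 50 uM; activity scored as signal loss against DMSO.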
# [18] = target: human Phosphoinositide 3-kinase alpha (PI3Ka), PIK3CA (gene 5290) (UniProt P42336); test: NVS_ENZ_hPI3Ka: NovaScreen (NVS) Enzymatic Assay for human Phosphoinositide 3-kinase alpha (PI3Ka) (AID 2283196)
# Summary of the method: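 Chemicals were first screened at 25 uM in duplicate, then hits were run as concentration series up to 50 uM. Enzyme activity was measured by fluorescence after mobility-shift separation, with loss of signal relative to DMSO taken as activity.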
# PPP2CA (gene 5515) = PPP2CA (gene 5515) (UniProt P67775); test: NVS_ENZ_hPPP2CA: NovaScreen (NVS) Enzymatic Assay for human Protein Phosphatase 2 Aatalytic subunit Alpha (PPP2CA) (AID 2283199)
# Summary of the method: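 Cell-free phosphatase activity: fluorescent substrate turnover by recombinant human enzyme, resolved by mobility shift at 1.33 h. Compounds passing the 25 uM duplicate primary screen were rerun in singleton series with a 50 uM top concentration.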
# [19] = target: human MET Proto-Oncogene, Receptor Tyrosine Kinase (MET), MET (gene 4233) (UniProt P08581); test: NVS_ENZ_hMet: NovaScreen (NVS) Enzymatic Assay for human MET Proto-Oncogene, Receptor Tyrosine Kinase (MET) (AID 2283180)
# Summary of the method: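 Hits from a 25 uM duplicate screen were retested in concentration series up to 50 uM. Enzyme activity was measured by fluorescence after electrophoretic separation of product from substrate, 1 h after compound addition, relative to DMSO.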
# Sequence of Mitogen-activated protein kinase 3 (Homo sapiens) (P27361 whole entry, looked up): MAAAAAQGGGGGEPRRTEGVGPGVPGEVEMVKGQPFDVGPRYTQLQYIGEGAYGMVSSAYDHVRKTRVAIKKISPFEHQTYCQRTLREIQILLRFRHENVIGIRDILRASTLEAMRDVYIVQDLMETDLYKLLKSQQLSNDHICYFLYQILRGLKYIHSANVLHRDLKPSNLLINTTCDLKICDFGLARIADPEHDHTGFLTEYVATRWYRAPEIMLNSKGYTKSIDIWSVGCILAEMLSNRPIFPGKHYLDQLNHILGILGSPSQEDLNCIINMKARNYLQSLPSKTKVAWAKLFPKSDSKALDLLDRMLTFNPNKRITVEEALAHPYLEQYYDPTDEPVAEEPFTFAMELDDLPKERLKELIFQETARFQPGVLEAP
# Sequence of human Phosphodiesterase 4A1 (PDE4A1), PDE4A (gene 5141) (P27815 whole entry, looked up): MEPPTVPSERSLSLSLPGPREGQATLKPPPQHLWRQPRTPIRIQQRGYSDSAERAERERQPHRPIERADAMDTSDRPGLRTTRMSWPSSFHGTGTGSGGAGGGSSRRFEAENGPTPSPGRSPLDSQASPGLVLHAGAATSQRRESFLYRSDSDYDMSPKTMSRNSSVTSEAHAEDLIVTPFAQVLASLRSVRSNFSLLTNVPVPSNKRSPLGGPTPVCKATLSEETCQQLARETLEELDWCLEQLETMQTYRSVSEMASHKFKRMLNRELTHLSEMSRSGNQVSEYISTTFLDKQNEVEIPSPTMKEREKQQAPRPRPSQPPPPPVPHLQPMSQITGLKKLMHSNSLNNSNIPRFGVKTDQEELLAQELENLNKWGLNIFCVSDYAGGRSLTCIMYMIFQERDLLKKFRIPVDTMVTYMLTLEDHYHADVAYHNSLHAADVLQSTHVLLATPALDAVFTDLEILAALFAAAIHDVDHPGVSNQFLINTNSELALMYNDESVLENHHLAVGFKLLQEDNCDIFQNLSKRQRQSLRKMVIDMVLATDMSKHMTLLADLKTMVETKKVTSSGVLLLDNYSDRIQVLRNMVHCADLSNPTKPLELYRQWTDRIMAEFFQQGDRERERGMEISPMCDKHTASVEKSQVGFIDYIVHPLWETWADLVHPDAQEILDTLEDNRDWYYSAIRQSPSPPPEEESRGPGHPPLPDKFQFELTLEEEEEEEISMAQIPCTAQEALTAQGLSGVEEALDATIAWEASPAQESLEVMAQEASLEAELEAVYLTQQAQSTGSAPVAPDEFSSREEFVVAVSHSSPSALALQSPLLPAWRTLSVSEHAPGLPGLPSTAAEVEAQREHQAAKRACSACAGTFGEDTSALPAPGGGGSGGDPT
# Sequence of human c-Jun N-terminal Kinases (JNK2), MAPK9 (gene 5601) (P45984 whole entry, looked up): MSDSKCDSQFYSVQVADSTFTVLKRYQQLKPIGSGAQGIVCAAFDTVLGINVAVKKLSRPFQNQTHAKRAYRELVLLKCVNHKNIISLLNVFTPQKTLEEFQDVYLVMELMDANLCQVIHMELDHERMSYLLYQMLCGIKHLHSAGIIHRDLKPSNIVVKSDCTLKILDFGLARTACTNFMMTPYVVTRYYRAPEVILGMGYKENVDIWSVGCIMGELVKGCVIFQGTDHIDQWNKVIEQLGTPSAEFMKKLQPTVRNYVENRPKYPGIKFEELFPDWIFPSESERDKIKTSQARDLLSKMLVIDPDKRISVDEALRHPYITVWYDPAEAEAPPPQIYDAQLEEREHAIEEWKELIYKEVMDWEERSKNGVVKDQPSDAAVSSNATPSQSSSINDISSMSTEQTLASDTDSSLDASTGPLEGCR
# Sequence of Serine/threonine-protein phosphatase PP1-alpha catalytic subunit (Homo sapiens) (P62136 whole entry, looked up): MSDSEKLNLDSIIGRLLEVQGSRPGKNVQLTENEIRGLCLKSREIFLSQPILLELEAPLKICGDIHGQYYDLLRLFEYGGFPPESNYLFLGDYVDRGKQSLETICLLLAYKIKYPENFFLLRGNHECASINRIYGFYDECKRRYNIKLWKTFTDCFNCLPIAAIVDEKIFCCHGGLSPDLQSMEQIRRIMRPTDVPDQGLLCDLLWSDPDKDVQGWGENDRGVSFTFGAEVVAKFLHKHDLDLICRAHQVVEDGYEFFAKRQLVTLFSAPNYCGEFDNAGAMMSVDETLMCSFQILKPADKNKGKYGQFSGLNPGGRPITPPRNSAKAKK
# Sequence of human Matrix Metalloproteinase-7 (MMP7), MMP7 (gene 4316) (P09237 whole entry, looked up): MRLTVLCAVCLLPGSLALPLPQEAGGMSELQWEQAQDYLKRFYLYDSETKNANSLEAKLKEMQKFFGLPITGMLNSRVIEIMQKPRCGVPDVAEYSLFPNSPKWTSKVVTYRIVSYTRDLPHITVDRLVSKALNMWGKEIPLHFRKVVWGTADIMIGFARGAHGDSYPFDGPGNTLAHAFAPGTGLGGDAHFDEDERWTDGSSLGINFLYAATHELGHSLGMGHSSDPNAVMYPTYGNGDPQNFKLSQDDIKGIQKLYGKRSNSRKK
# Sequence of human Matrix Metalloproteinase-9 (MMP9), MMP9 (gene 4318) (P14780 whole entry, looked up): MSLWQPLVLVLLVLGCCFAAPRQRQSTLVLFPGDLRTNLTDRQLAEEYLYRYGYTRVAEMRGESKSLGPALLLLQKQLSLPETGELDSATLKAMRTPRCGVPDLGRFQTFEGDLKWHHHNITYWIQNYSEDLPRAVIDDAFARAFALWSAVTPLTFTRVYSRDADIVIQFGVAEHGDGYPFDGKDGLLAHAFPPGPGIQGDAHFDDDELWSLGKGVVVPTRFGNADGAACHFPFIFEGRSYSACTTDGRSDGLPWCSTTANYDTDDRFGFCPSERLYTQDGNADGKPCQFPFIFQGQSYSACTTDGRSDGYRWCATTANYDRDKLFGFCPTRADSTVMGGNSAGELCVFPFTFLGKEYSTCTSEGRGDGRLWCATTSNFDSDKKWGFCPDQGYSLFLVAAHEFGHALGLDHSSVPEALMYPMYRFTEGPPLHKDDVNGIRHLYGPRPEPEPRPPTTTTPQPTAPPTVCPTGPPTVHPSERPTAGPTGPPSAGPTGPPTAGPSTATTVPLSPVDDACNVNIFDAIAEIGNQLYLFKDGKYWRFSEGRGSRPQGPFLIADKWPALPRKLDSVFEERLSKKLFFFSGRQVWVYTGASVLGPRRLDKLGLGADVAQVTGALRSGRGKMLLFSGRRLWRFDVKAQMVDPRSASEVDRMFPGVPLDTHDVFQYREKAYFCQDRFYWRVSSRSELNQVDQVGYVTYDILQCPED
# Sequence of human Matrix Metalloproteinase-2 (MMP2), MMP2 (gene 4313) (P08253 whole entry, looked up): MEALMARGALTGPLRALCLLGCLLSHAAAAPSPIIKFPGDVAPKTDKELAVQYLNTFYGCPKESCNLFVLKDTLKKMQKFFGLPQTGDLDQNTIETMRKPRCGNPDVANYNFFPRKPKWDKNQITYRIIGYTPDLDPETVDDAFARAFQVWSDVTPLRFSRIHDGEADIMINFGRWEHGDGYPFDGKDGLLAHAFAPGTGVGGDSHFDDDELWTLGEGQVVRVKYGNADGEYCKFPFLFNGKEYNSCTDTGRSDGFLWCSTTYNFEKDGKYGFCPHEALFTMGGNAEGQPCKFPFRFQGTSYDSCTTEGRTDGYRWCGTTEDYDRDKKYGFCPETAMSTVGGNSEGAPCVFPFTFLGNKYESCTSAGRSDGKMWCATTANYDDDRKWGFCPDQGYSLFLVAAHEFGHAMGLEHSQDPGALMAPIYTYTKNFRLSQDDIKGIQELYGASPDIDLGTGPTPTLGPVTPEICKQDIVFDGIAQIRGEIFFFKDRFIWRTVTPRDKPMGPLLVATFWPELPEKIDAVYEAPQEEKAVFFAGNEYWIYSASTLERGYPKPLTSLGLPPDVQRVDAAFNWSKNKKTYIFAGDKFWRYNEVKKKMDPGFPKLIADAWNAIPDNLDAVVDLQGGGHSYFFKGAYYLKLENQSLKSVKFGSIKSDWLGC
# Sequence of human MAP Kinase-Activated Protein Kinase 2 (MAPKAPK2), MAPKAPK2 (gene 9261) (P49137 whole entry, looked up): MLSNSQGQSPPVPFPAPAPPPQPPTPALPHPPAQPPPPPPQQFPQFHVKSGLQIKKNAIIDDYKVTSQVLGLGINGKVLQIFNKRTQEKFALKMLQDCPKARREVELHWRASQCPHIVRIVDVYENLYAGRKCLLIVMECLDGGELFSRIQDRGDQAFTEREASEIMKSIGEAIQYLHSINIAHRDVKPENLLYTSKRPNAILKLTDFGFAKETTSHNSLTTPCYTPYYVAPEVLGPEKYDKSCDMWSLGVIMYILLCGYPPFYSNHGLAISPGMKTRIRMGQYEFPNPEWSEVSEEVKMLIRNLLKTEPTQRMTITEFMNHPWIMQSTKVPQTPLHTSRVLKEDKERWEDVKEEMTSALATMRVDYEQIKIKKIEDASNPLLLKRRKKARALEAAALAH
# Sequence of human NIMA (Never In Mitosis Gene A)-Related Kinase 2 (NEK2), NEK2 (gene 4751) (P51955 whole entry, looked up): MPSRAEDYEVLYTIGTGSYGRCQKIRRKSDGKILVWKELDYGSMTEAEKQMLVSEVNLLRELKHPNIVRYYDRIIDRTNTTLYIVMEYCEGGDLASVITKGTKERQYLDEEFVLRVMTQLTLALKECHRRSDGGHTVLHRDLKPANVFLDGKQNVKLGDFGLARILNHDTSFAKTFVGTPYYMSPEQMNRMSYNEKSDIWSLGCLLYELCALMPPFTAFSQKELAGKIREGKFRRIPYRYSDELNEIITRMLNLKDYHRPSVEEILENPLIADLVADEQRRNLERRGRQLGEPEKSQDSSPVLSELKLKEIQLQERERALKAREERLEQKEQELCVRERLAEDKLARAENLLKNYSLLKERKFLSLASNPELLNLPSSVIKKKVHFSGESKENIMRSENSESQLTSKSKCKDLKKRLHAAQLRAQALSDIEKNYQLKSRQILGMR
# Sequence of Glycogen synthase kinase-3 beta (Homo sapiens) (P49841 whole entry, looked up): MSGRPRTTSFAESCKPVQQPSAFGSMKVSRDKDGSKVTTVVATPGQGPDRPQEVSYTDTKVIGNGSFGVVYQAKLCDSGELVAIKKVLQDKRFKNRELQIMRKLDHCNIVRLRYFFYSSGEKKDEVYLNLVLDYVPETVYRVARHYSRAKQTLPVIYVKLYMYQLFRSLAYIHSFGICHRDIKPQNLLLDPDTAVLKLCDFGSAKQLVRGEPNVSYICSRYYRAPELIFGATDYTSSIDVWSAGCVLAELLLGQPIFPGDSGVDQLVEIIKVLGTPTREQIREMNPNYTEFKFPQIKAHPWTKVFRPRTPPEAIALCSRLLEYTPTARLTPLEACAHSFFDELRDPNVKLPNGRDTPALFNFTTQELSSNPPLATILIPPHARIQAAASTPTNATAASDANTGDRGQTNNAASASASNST
smiles,measurement,setting,value
CC(C)C1(C)N=C(c2ncccc2C(=O)O)NC1=O (configuration not stated),outcome,[1],inactive
CS(=O)(=O)c1ccc(C(=O)C2C(=O)CCCC2=O)c([N+](=O)[O-])c1,AC50,[2],1.59 µM (active)
COP(=S)(OC)SCn1nnc2ccccc2c1=O,outcome,[3],inactive
same,outcome,[4],inactive
same,outcome,[5],inactive
same,AC50,[6],4.85 µM (active)
COC(=O)c1c(C(F)F)nc(C(F)(F)F)c(C2=NCCS2)c1CC(C)C,outcome,[7],inactive
same,outcome,[8],inactive
CN=C=S,outcome,[9],inactive
O=P(O)(O)CCCl,AC50,[10],9.89 µM (active)
O=C1C2CC=CCC2C(=O)N1SC(Cl)(Cl)Cl (configuration not stated),AC50,[3],16.7 µM (active)
same,outcome,[11],inactive
CCCN(CC)CC1COC2(CCC(C(C)(C)C)CC2)O1 (configuration not stated),outcome,[4],inactive
Cc1nc(N(C)C)nc(OC(=O)N(C)C)c1C,outcome,[6],inactive
Nc1cnn(-c2ccccc2)c(=O)c1Cl,outcome,[12],inactive
CC(C)Nc1nc(Cl)nc(NC(C)C)n1,AC50,[13],1 µM (active)
same,outcome,[6],inactive
COC(=O)NC(=S)Nc1ccccc1NC(=S)NC(=O)OC,outcome,[5],inactive
same,outcome,[13],inactive
CCNP(=S)(OC)O/C(C)=C/C(=O)OC(C)C (configuration not stated),outcome,[4],inactive
same,AC50,[13],19.5 µM (active)
CCOP(=O)(OCC)Oc1nc(Cl)c(Cl)cc1Cl,AC50,[13],25 µM (active)
same,outcome,[6],inactive
Cc1cnc(C2=NC(C)(C(C)C)C(=O)N2)c(C(=O)O)c1 (configuration not stated),outcome,[14],inactive
same,outcome,[15],inactive
same,outcome,[6],inactive
COC(=O)N(C(=O)N1CO[C@@]2(C(=O)OC)Cc3cc(Cl)ccc3C2=N1)c1ccc(OC(F)(F)F)cc1,AC50,[2],9.53 µM (active)
same,outcome,[16],inactive
Clc1nc(Cl)nc(Nc2ccccc2Cl)n1,outcome,[14],inactive
same,outcome,[4],inactive
same,outcome,[15],inactive
same,outcome,[9],inactive
same,AC50,[7],7.57 µM (active)
Cc1c(COC(=O)[C@@H]2[C@H](/C=C(\Cl)C(F)(F)F)C2(C)C)cccc1-c1ccccc1,outcome,[9],inactive
COC(=O)NS(=O)(=O)c1ccc(N)cc1,outcome,[11],inactive
same,outcome,[4],inactive
N#Cc1c[nH]cc1-c1cccc2c1OC(F)(F)O2,outcome,[17],inactive
CCOC(=O)C(C)OC(=O)c1cc(Oc2ccc(C(F)(F)F)cc2Cl)ccc1[N+](=O)[O-] (configuration not stated),AC50,[9],15.3 µM (active)
same,outcome,[2],inactive
COP(=S)(OC)Oc1ccc([N+](=O)[O-])c(C)c1,outcome,[13],inactive
CCN(CC)C(=O)C(C)Oc1cccc2ccccc12 (configuration not stated),outcome,[5],inactive
O=C(O)c1c(Cl)ccc2cc(Cl)cnc12,outcome,[18],inactive
Nc1c(Cl)c(Cl)nc(C(=O)O)c1Cl,outcome,[11],inactive
N#Cc1c(Cl)cccc1Cl,outcome,[4],inactive
N#CN=C1SCCN1Cc1ccc(Cl)nc1,outcome,[7],inactive
same,outcome,PPP2CA (gene 5515),inactive
CCC(C)n1c(=O)[nH]c(C)c(Br)c1=O (configuration not stated),AC50,[13],25 µM (active)
CCCC(=NOCC)C1=C(O)CC(CC(C)SCC)CC1=O (configuration not stated),AC50,[1],14.1 µM (active)
same,outcome,[15],inactive
CCN(CC)c1nc(C)cc(OP(=S)(OC)OC)n1,outcome,[7],inactive
same,outcome,[5],inactive
same,AC50,[13],25 µM (active)
CCNC(=O)NC(=O)C(C#N)=NOC,outcome,[10],inactive
Cn1c(-c2ccccc2)cc(-c2ccccc2)[n+]1C,outcome,[16],inactive
CC(C)NC(=O)N1CC(=O)N(c2cc(Cl)cc(Cl)c2)C1=O,outcome,[10],inactive
CC(C)=CC1C(C(=O)OCc2coc(Cc3ccccc3)c2)C1(C)C (configuration not stated),AC50,[7],6.48 µM (active)
same,outcome,[2],inactive
CC(C)(C)C(=O)C(Oc1ccc(Cl)cc1)n1cncn1 (configuration not stated),outcome,[4],inactive
CN/C(=N\[N+](=O)[O-])NCc1cnc(Cl)s1,AC50,[19],22.2 µM (active)
CC1(C)C(C=C(Cl)Cl)C1C(=O)OC(C#N)c1cccc(Oc2ccccc2)c1 (configuration not stated),AC50,[9],11.8 µM (active)
same,AC50,[2],4.96 µM (active)
same,AC50,[5],13.4 µM (active)

# From PubChem BioAssay (EPA / NIEHS)
